Experimental data as given in PubChem BioAssay AID1159580 (chemical genetic matrix, 2015).
In all, about 5,500 compounds went through this assay and about 2,000 (36%) were called active. Another 18% or so got no clear call; they are omitted. Cut-off read from the data, not from the text of the source: active = normalized growth mostly below about 0.91 (no sharp cut-off); inconclusive = no clear call, values can overlap the other calls; inactive = mostly above about 0.92. The list shows a part of the results.

Assay: chemical genetic growth profiling, strain panel (AID 1159580);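 note: tested at 20 µM; growth read once vehicle control cultures reached saturation at 30 °C; 1 = growth at the plate median or of vehicle wells; lower values mean less growth of the strain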
Details: growth OD

Measured: normalized growth

NS(=O)(=O)c1ccc(-n2ncc3ccccc3c2=O)cc1
inactive: S. cerevisiae deletion strains, locus YAL013W, strain DEP1, hits give low values 1.02 | S. cerevisiae deletion strains, locus YBR229C, strain ROT2, hits give low values 1.01 | S. cerevisiae deletion strains, locus YCL061C, strain MRC1, hits give low values 1.01 | S. cerevisiae deletion strains, locus YDL101C, strain DUN1, hits give low values 1.04 | S. cerevisiae deletion strains, locus YDL134C, strain PPH21, hits give low values 1.02 | S. cerevisiae deletion strains, locus YDR150W, strain NUM1, hits give low values 0.989 | S. cerevisiae deletion strains, locus YEL061C, strain CIN8, hits give low values 0.987 | S. cerevisiae deletion strains, locus YGR078C, strain PAC10, hits give low values 1.02 | S. cerevisiae deletion strains, locus YHR030C, strain SLT2, hits give low values 1.05 | S. cerevisiae deletion strains, locus YHR087W, strain rtc3, hits give low values 1 | S. cerevisiae deletion strains, locus YJR043C, strain POL32, hits give low values 1.01 | S. cerevisiae deletion strains, locus YJR075W, strain HOC1, hits give low values 1.02 | S. cerevisiae deletion strains, locus YKL190W, strain CNB1, hits give low values 1 | S. cerevisiae deletion strains, locus YLR039C, strain RIC1, hits give low values 1.01 | S. cerevisiae deletion strains, locus YLR058C, strain SHM2 (second series), hits give low values 0.994 | S. cerevisiae deletion strains, locus YLR085C, strain ARP6, hits give low values 0.984 | S. cerevisiae deletion strains, locus YLR262C, strain YPT6, hits give low values 1.06 | S. cerevisiae deletion strains, locus YML094W, strain GIM5, hits give low values 0.986 | S. cerevisiae deletion strains, locus YMR219W, strain ESC1, hits give low values 1 | S. cerevisiae deletion strains, locus YMR263W, strain SAP30, hits give low values 1.01 | S. cerevisiae deletion strains, locus YMR307W, strain GAS1, hits give low values 0.981 | S. cerevisiae deletion strains, locus YNL153C, strain GIM3, hits give low values 0.996 | S. cerevisiae deletion strains, locus YNL298W, strain CLA4 (second series), hits give low values 1.01 | S. cerevisiae deletion strains, locus YNL322C, strain KRE1, hits give low values 1.01 | S. cerevisiae deletion strains, locus YNR030W, strain Alg12, hits give low values 1.01 | S. cerevisiae deletion strains, locus YPL055C, strain LGE1, hits give low values 1.02 | S. cerevisiae deletion strains, locus YPL241C, strain CIN2, hits give low values 1.03 | S. cerevisiae deletion strains, locus YPR135W, strain CTF4, hits give low values 1.06 | S. cerevisiae strains, strain wild type, hits give low values 1.01
